Sampled rows, rich in hits. Any-hit rate of the full collection: about 10%.
IMPase inh – membrane-permeable compound that blocks inositol monophosphatase. P97697. 120,000 tested, under 10 active. CHO-M1 cells, IP1 accumulation, HTRF TR-FRET ratio. inhibition (IP1 accumulation), % at 46.1 µM; active means well fitted curve in the direction sought with a large enough effect in the signal ratio, not every such curve was filed as active; inconclusive means small, poorly fitted or top-dose-only effect, or a change in a side signal; inactive means no such curve, though single readings can be large or run the other way; the % refers to the signal ratio;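 further: cells stimulated with carbachol in lithium chloride buffer; plate controls were DMSO basal wells for no effect and reference inhibitor wells for full effect; higher means more IMPase inhibition seen as more IP1 and lower FRET ratio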
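Elevated IP1 in lysates lowers TR-FRET signal (665/620 ratio and 620 channel reported). Cells were CHO-M1, given carbachol (50 uM as added) plus 50mM LiCl, pH 7.4, 30 min, 37C; compounds titrated up to 46 uM; AC50 by Hill equation.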
ALDH1A1 inh – blocks purified human ALDH1A1 activity | Potency, µM (series often up to 75.3 µM), inactives show at the highest dose activity, negative = inhibition, most hits filed as inhibitors | 220,000 tested, 7.3% active | Purified ALDH1A1, NADH fluorescence, propionaldehyde substrate;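 further: potency means the concentration at half of the fitted maximal effect; plate controls were no enzyme wells and a reference inhibitor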
Target sequence (P00352 whole entry, looked up): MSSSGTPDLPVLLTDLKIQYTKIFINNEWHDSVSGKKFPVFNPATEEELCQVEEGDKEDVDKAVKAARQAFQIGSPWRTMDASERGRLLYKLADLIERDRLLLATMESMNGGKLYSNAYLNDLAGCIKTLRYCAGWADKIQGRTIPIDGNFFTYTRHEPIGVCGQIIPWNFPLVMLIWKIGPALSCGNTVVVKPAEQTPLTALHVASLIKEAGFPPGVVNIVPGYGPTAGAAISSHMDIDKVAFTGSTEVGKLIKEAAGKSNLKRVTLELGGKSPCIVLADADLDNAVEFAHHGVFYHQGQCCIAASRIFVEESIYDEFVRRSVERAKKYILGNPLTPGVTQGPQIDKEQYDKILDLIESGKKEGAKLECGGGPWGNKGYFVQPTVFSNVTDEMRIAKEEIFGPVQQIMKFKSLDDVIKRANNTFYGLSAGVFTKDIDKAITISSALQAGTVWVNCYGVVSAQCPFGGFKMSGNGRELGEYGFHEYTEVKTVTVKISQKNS
Lamin A splicing – LMNA splicing modulation; HeLa LMNA splicing GFP/RFP minigene ratio, 48 h; Potency, µM (titrated, usually from 46.1 µM), inactives show at the top dose ratio change, negative = inhibition, most hits filed as inhibitors; 200,000 tested, 0.01% active; AID 1487; active means well fitted inhibition curve with a large enough effect in the signal ratio, with a control signal flat, not every such curve was filed as active; inconclusive means small, poorly fitted or top-dose-only effect, or effect the other way, or a change in a side signal; the % refers to the signal ratio; further: potency means the concentration at half of the fitted maximal effect
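Read-out is the ratio of GFP to DsRed2 object intensity, acquired by 488 nm laser-scanning cytometry on HeLa lamin A-EGFP minigene reporter cells. Compound incubation 48 hrs at 37 °C in Opti-MEM with 2% FBS; DMSO 0.5% final.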
PNC assembly inh – perinucleolar compartment assembly inhibition | PC3M PTB-GFP, PNC prevalence imaging, 16 h; hits give low values | activity change (PNC), negative = inhibition, % at 10 µM | 140,000 tested, 3.1% active;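 active means readout at or below -70, meaning at least 70% loss of cells showing the perinucleolar compartment, a nuclear body marking cancer cells; inconclusive means readout between -30 and a set limit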;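 further: plate controls were DMSO wells for no effect and camptothecin positive control wells for full effect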
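Read-out is percentage of cells bearing a perinucleolar compartment, from automated 20x imaging of fixed, Hoechst-stained PC3M PTB-GFP cells. Cells were seeded 4 h, then exposed 16 h to compound (23 nl of library stock) in duplicate plates.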
Luc counter – Kinase-Glo luciferase inhibition (counter-screen); Q27757; Kinase-Glo luciferase, ATP luminescence, 8 min; Potency, µM (doses to about 38.3 µM), inactives show at the highest dose activity change, negative = inhibition, actives largely listed as inhibitors; 200,000 tested, 0.28% active; active means well fitted inhibition curve with a large enough effect; inconclusive means small, poorly fitted or top-dose-only effect; further: potency means the concentration at half of the fitted maximal effect; nearly all actives have a fitted effect of over 60% in size
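Compound is pinned into ATP-containing buffer (10 uM ATP, imidazole pH 7.2, 7 mM MgCl2). Kinase-Glo luciferase reagent is then added. Light output is recorded following an 8-min room-temperature incubation.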
HPGD inh – HPGD (human) dehydrogenase inhibition. P15428. purified HPGD, NADH fluorescence kinetic, PGE2 substrate. Potency, µM, for inactives: at the highest dose activity change, negative = inhibition, most hits filed as inhibitors. 150,000 tested, 4.3% active. AID 894; further: potency means the concentration at half of the fitted maximal effect
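20 nM HPGD preincubated 15 min at room temperature with compound in 50 mM Tris-HCl pH 8, 0.01% Tween 20. Started with 1 mM NAD+ and 30 uM prostaglandin E2; NADH fluorescence (360/450 nm) read 5 times over 30-s intervals, last minus first.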
Numbers without * were called inactive; ? = inconclusive; · = no result shown; ! = not confirmed by another sample; [ ] = remark or other dose. Unless noted, the call rests on the fitted dose curve; in most records, active means well fitted inhibition curve with a large enough effect (not every such curve was filed as active); inconclusive means small, poorly fitted or top-dose-only effect, or another doubt; inactive means no such curve, though single readings can be large or run the other way. Unless noted, on the % scale 0 is the no-effect control and ±100 the full control effect.

SMILES	IMPase inh	ALDH1A1 inh	Lamin A splicing	PNC assembly inh	Luc counter	HPGD inh
O=C(O)c1cc(S(=O)(=O)Nc2ccc(O)cc2)ccc1Cl	·	0%	·	·	-2%	-5%
COCCn1c(=O)c(CCc2ccccc2)nc2cnc(N3CCN(C)CC3)nc21	·	?	·	·	-2%	?
N/C(=N/OC(=O)c1cccc([N+](=O)[O-])c1)c1cccc([N+](=O)[O-])c1	·	9%	-4%[46 µM]	·	-10%	·
CCNC(=O)C/C(C)=N/NC(=O)C12CC3CC(CC(C3)C1)C2	5	4µM*	10%	-7	0%	-13%
CCOc1ccc(/C=C2\SC(N3CCc4ccccc4C3)=NC2=O)cc1	·	-10%	-4%	14	-1%	22µM*
C/C(CC(=O)Nc1ccccc1Cl)=N\NC(=O)C(=O)NCCO	·	10µM*	11%[46 µM]	·	-3%	·
Cc1c(Cl)cccc1NC(=O)CNc1cccc(S(=O)(=O)N(C)C)c1	·	-36%	-18%	-13	-2%	-4%
CCOC(=O)c1c(C)n(C)c2ccc(O)c(CN3CCN(C)CC3)c12	7	18µM*	-5%	-16	-1%	-8%
CN(C)c1nc(N/N=C/c2c[nH]c3ccccc23)nc(N2CCOCC2)n1	·	19µM*	·	·	2%	·
COc1ccc(OCC(=O)Nc2cccc(C(=O)Nc3ccccc3C(=O)O)c2)cc1	·	20µM*	13%	?	0%	?
C=C(C)C(O)/C=C/c1ccccc1OC (centres undefined)	·	16%[13.5 µM]	·	·	·	·
O=C(O)CSCc1c(F)cccc1Cl	9	5%	-8%	-14	-4%	-15%
O=C(NCc1ccccc1)c1cccc(Br)n1	·	-13%	3%	?	2%[39.9 µM]	32µM*
COC(=O)CN=Cc1c(C)[nH]n(-c2ccccc2)c1=O	·	-7%	?	·	0%	·
COC(=O)c1ccccc1NC(=S)NC(NC(=O)c1ccccc1[N+](=O)[O-])C(Cl)(Cl)Cl (centres undefined)	3	?	-7%	45	-1%	-23%
O=C(CC1SC2=NCCN2C1=O)Nc1ccccc1 (centres undefined)	2	1%	2%	46	-1%	-17%
CSC(=[SH+])N=N/C(=C1/C=CC=CN1)c1ccccn1.[Cu][Br]	·	0.63µM*	·	·	-2%[7.66 µM]	?
CCOC(=O)c1ccc(NC2SC(=O)N(Cc3cccc(C(=O)O)c3)C2=O)cc1 (centres undefined)	-4	·	·	·	·	·
COC(=O)N[C@@H](/C=C/c1ccccc1)C[N+](=O)[O-]	·	8%	·	·	2%	-7%
Cc1c(N=Cc2c(O)n(Cc3ccco3)c(=O)c3ccccc23)c(=O)n(-c2ccccc2)n1C	0	-12%	?	-100*!	-2%	-12%
NC(=O)c1nn(-c2cccc(Cl)c2)c(=O)cc1O	4	3%	-2%	-100*	0%	-8%
Cn1c(C(=O)N2CCCC(C(=O)NCCc3ccccc3)C2)cc2sccc21 (centres undefined)	11	11µM*	-5%	48	-2%	-17%
Cc1nc2cc(NC(=O)COc3ccc(C#N)cc3)ccc2n1-c1ccccc1	-4	11µM*	?	-16	-2%	-14%
CC(c1ccncn1)N(C)Cc1nc(-c2ccc(C(F)(F)F)cc2)no1 (centres undefined)	·	-85%	·	·	8%	·
O=C(O)c1ccc(NS(=O)(=O)c2cccc3ccccc23)cc1	·	-4%	·	·	0%	3%
SMILES	IMPase inh	ALDH1A1 inh	Lamin A splicing	PNC assembly inh	Luc counter	HPGD inh
CCN(CC)CC(=O)N1c2ccccc2Sc2ccc(Cl)cc21	13	1%	-9%	-100*	-1%	-15%
CCOC(=O)N1CCN(S(=O)(=O)c2cc(OCC)ccc2OCC)CC1	?	-7%	7%	-9	1%	-11%
CC(=O)Nc1ccc(NC(=O)Cn2cnc3c(nnn3Cc3ccc(F)cc3)c2=O)cc1	·	11µM*	·	·	4%	·
O=C(CSc1nnnn1C1CCCCC1)NCCc1ccccc1	4	10µM*	?	?	0%	-13%
C[n+]1c(/C=C/c2ccc3c(c2)OCO3)ccc2ccccc21	·	?	·	·	-26%	·
CCC(=O)Nc1nnc(S(=O)(=O)N(C)Cc2ccccc2)s1	·	·	4%[46 µM]	·	·	·
Clc1cccc(Cl)c1/C=N\Nc1nccs1	1	?	11%	?	-3%	7.9µM*
COc1ccccc1CN1C(=O)CN(C2CCCCCC2)C(=O)C1c1ccc(C)cc1 (centres undefined)	·	·	-20%[46 µM]	·	·	·
CC(=O)SC(C)CC(=O)NCc1ccccc1 (centres undefined)	-2	1%	14%	-25	-2%	28µM*
CCSc1nnc2n1C(C)(C)Cc1ccccc1-2	2	-4%	21%	?	-4%	-11%
Cc1ccc(CSc2nnc(-c3cccs3)n2C)cc1	-3	0%	-16%	-100*	-1%	-13%
COCCNc1nc2nonc2nc1N(C)Cc1cccc2cnccc12	·	5µM*	13%[46 µM]	·	-4%	·
CCC(CC)C(=O)Nc1cc([N+](=O)[O-])ccc1Cl	·	12%	-6%	-116*	-1%	-6%
CCOC(=O)CCC(NC(=O)CCC(=O)NC(CCC(=O)OCC)C(=O)OCC)C(=O)OCC (centres undefined)	·	10%	-4%	-134*	3%	-1%
CCCn1c(-c2ccc(F)cc2)nc2c(N3CCN(CCC(=O)OCC)CC3)nc(C)nc21	·	5%	·	·	0%	-14%
CCN(CC)S(=O)(=O)c1ccc2nc(NC(=O)c3cccnc3)sc2c1	·	·	-3%[46 µM]	·	·	·
Cc1ccc(NC(=O)c2ccc(N3CCOCC3)c([N+](=O)[O-])c2)cc1S(=O)(=O)N1CCOCC1	6	?	?	-4	2%	-4%

Screening results as filed in PubChem.
